Laboratory results published in PubChem BioAssay.
Calls of active or inactive are those of the source.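 Rule for the calls: active = Her2 level under about 52% in both replicate screens, with viability over 70% of control (limit read from the data); inconclusive = Her2 under the limit in one screen only, or viability under 70%; inactive = Her2 level above the set limit.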

tested on: not listed separately; test: reducers of endogenous Her2 protein level, primary screen, SKBR3 breast tumor cells, AlphaScreen, ATP viability (AID 461); conditions: 18-24 h, measured here: SKBR3 viability, ATP luminescence, at 10 µM;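 for Her2 level: lower value means less Her2 protein in the cells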;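 for viability: percent of carrier control wells set as 100% viability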

**Q.** With `CCn1c(SCC(=O)Nc2nnc(C)s2)nnc1-c1ccncc1` as the compound, how does the viability read?
**A.** Its viability is 112%.

**Q.** For `O=C1CN(Cc2ccccc2)C(=NCc2ccco2)S1`, which viability is on record?
**A.** The viability was 97%.

**Q.** For `COc1ccc(NC(=O)c2cc(C(C)C)on2)c(OC)c1`, which viability is on record?
**A.** The viability was 93.5%.

**Q.** Which viability does the source give for `COc1ccc(N2CCN(CCCNC(=O)C3(S(=O)(=O)c4ccc(Cl)cc4)CC3)CC2)cc1` here?
**A.** Its viability is 87.5%.

**Q.** For `O=c1oc2ccccc2c2c1ncn2-c1ccccc1`, which viability is on record?
**A.** The viability was 100%.

**Q.** Which viability does the source give for `O=C(Cn1ncc2ccccc21)N1CCN(c2cccc(C(F)(F)F)c2)CC1` here?
**A.** The viability was 89.5%.

**Q.** For `O=C(NCc1ccccn1)c1cccs1`, which viability is on record?
**A.** Its viability is 97%.

**Q.** Which viability does the source give for `O=C(NC1CCCC1)C1CC1c1ccccc1` (stereo not given) here?
**A.** Its viability is 100%.

**Q.** With `CCNc1nc(N2CCOCC2)nc(N(c2ccccc2)c2ccccc2)n1` as the compound, how does the viability read?
**A.** Its viability is 80.5%.

**Q.** For `Cc1ccc(S(=O)(=O)N(C)Cc2cc3ccccc3[nH]c2=O)cc1`, which viability is on record?
**A.** Its viability is 114%.

**Q.** With `COc1ccc(S(=O)(=O)N2CCN(CC(=O)Nc3ccc(C)c(F)c3)CC2)cc1` as the compound, how does the viability read?
**A.** Its viability is 89.5%.

**Q.** With `CC(C)(C)C(=O)/C=C(\N)c1ccccn1` as the compound, how does the viability read?
**A.** The viability was 102%.

**Q.** With `O=c1c2cc(N3CCOCC3)ccc2[nH]c(=S)n1CCCN1CCCCC1` as the compound, how does the viability read?
**A.** Its viability is 83.5%.

**Q.** For `O=C(CC1CCS(=O)(=O)C1)Nc1ccc[nH]c1=O` (stereo not given), which viability is on record?
**A.** The viability was 102%.

**Q.** With `CCC(=O)c1ccc(OC(=O)c2ccc(Br)o2)cc1` as the compound, how does the viability read?
**A.** Its viability is 102%.

**Q.** For `CC1CCN(CCn2c(=S)[nH]c3ncccc3c2=O)CC1`, which viability is on record?
**A.** Its viability is 98.5%.

**Q.** Which viability does the source give for `CC(C)CC(=O)CN1C(=O)C2(OCCO2)c2ccccc21` here?
**A.** Its viability is 93.5%.

**Q.** For `CS(=O)(=O)c1ccc2nc(NC(=O)CCC(=O)c3cccs3)sc2c1`, which viability is on record?
**A.** Its viability is 91%.

**Q.** Which viability does the source give for `O=S(=O)(NCc1cn2ccsc2n1)c1ccc2c(c1)OCCO2` here?
**A.** The viability was 117%.

**Q.** For `CC1(CC(=O)O)C(=O)N=C2C=CC=CN21` (stereo not given), which viability is on record?
**A.** The viability was 93%.

**Q.** With `CCN(CC)S(=O)(=O)c1cccc(-c2nnc(SCC(N)=O)n2CCc2ccccc2)c1` as the compound, how does the viability read?
**A.** The viability was 102%.

**Q.** Which viability does the source give for `CC1(C)Cc2noc(N)c2C(C)(C)N1O` here?
**A.** Its viability is 121%.

**Q.** For `CCOc1ccc(Cc2nn[nH]n2)cc1`, which viability is on record?
**A.** The viability was 86.5%.

**Q.** Which viability does the source give for `CC(C)NC(=O)CSc1nnc(-c2ccc(C(C)(C)C)cc2)n1C` here?
**A.** The viability was 95%.

**Q.** Which viability does the source give for `C=CCC(NCc1ccco1)c1ccc(OC)cc1OC` (stereo not given) here?
**A.** Its viability is 96%.

**Q.** With `CCN(c1cccc(C(F)(F)F)c1)S(=O)(=O)c1ccc2c(c1)CCN2C(=O)C1CC1` as the compound, how does the viability read?
**A.** The viability was 99%.

**Q.** Which viability does the source give for `COc1ccc(OC)c(S(=O)(=O)N2CCC(C(=O)NCC3CCCO3)CC2)c1` (stereo not given) here?
**A.** The viability was 101%.

**Q.** For `Cn1c(COc2ccc(Cl)cc2)nnc1SCC(=O)NC1CCCCC1`, which viability is on record?
**A.** The viability was 77%.

**Q.** With `CCN(c1c(C)n(C)n(-c2ccccc2)c1=O)S(C)(=O)=O` as the compound, how does the viability read?
**A.** The viability was 98.5%.

**Q.** For `CCc1nc(N)c(C#N)c(-c2ccc(OC)c(OC)c2)c1C`, which viability is on record?
**A.** The viability was 98.5%.

**Q.** Which viability does the source give for `CSCCC(NC(=O)c1occc1C)C(=O)O` (stereo not given) here?
**A.** The viability was 93.5%.

**Q.** With `Cc1cccc(N2CCN(S(=O)(=O)c3ccc4c(c3)CCC(=O)N4)CC2C)c1` (stereo not given) as the compound, how does the viability read?
**A.** The viability was 110%.

**Q.** With `c1cnn(-c2cc(N3CCOCC3)ncn2)c1` as the compound, how does the viability read?
**A.** Its viability is 70%.

**Q.** With `Cc1cccc(NC(=O)COc2ccc(Br)cc2)n1` as the compound, how does the viability read?
**A.** The viability was 126%.

**Q.** With `CCOC(=O)c1ccc(-c2c(C(=O)OCC)oc3cc(O)c(CC)cc3c2=O)o1` as the compound, how does the viability read?
**A.** The viability was 96.5%.

**Q.** Which viability does the source give for `CC(C)NC(=O)CSCc1ccccc1Cl` here?
**A.** The viability was 96%.

**Q.** For `O=C(CSc1n[nH]c(-c2cccs2)n1)N1CCN(S(=O)(=O)c2ccccc2)CC1`, which viability is on record?
**A.** The viability was 80.5%.

**Q.** Which viability does the source give for `O=S(=O)(c1ccc2ccccc2c1)N1CCCCC1` here?
**A.** Its viability is 102%.

**Q.** For `C=CCn1c(CC#N)nnc1N1CCOCC1`, which viability is on record?
**A.** The viability was 90.5%.

**Q.** With `COc1ccc(OC)c(C2=NOC(C(=O)Nc3cccnc3)C2)c1` (stereo not given) as the compound, how does the viability read?
**A.** Its viability is 78.5%.

target: Receptor tyrosine-protein kinase erbB-2 (Homo sapiens) (UniProt P04626); test: as above; conditions: 18-24 h, at 10 µM, stronger effect = lower value
Sequence (P04626 whole entry, looked up): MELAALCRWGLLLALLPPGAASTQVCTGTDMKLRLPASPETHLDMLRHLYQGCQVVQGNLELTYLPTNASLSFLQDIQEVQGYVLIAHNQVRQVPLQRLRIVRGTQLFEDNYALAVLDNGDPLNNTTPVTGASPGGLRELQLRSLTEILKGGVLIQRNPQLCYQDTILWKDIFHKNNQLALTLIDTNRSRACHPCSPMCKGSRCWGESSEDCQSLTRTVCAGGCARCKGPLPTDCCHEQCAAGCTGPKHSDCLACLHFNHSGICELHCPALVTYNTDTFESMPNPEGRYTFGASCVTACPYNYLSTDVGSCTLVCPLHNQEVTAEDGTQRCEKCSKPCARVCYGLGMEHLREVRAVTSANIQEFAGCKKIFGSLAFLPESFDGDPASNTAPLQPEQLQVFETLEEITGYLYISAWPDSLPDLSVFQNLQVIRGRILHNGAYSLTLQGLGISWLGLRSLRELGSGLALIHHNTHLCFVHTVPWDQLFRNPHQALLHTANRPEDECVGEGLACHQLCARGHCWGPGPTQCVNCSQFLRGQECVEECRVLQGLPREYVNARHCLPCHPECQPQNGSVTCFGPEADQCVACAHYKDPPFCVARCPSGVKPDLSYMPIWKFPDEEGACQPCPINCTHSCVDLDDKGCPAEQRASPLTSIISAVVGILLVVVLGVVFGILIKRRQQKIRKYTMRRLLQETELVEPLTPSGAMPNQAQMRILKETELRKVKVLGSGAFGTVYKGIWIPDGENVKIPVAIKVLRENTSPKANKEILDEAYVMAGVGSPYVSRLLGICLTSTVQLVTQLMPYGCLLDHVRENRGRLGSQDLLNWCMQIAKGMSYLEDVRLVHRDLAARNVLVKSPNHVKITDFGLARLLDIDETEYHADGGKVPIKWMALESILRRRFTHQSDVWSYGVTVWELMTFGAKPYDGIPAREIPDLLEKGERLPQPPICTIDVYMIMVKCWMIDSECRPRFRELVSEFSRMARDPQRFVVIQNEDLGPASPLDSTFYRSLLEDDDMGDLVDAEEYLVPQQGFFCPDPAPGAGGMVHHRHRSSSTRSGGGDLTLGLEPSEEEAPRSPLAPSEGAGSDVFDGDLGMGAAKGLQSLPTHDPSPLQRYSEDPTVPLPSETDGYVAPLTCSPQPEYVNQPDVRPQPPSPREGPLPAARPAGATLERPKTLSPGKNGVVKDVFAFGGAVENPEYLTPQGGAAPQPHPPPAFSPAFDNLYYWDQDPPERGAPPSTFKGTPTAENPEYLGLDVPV

**Q.** With `CCn1c(SCC(=O)Nc2nnc(C)s2)nnc1-c1ccncc1` as the compound, how does the Her2 level read?
**A.** Its Her2 level is 76% (inactive).

**Q.** Which Her2 level does the source give for `O=C1CN(Cc2ccccc2)C(=NCc2ccco2)S1` here?
**A.** The Her2 level was 74% (inactive).

**Q.** Which Her2 level does the source give for `COc1ccc(NC(=O)c2cc(C(C)C)on2)c(OC)c1` here?
**A.** Its Her2 level is 85.5% (inactive).

**Q.** Which Her2 level does the source give for `COc1ccc(N2CCN(CCCNC(=O)C3(S(=O)(=O)c4ccc(Cl)cc4)CC3)CC2)cc1` here?
**A.** The Her2 level was 96.5% (inactive).

**Q.** For `O=c1oc2ccccc2c2c1ncn2-c1ccccc1`, which Her2 level is on record?
**A.** Its Her2 level is 96% (inactive).

**Q.** For `O=C(Cn1ncc2ccccc21)N1CCN(c2cccc(C(F)(F)F)c2)CC1`, which Her2 level is on record?
**A.** The Her2 level was 94.5% (inactive).

**Q.** With `O=C(NCc1ccccn1)c1cccs1` as the compound, how does the Her2 level read?
**A.** The Her2 level was 80.5% (inactive).

**Q.** With `O=C(NC1CCCC1)C1CC1c1ccccc1` (stereo not given) as the compound, how does the Her2 level read?
**A.** Its Her2 level is 102% (inactive).

**Q.** With `CCNc1nc(N2CCOCC2)nc(N(c2ccccc2)c2ccccc2)n1` as the compound, how does the Her2 level read?
**A.** The Her2 level was 97% (inactive).

**Q.** For `Cc1ccc(S(=O)(=O)N(C)Cc2cc3ccccc3[nH]c2=O)cc1`, which Her2 level is on record?
**A.** The Her2 level was 86.5% (inactive).

**Q.** Which Her2 level does the source give for `COc1ccc(S(=O)(=O)N2CCN(CC(=O)Nc3ccc(C)c(F)c3)CC2)cc1` here?
**A.** The Her2 level was 93.5% (inactive).

**Q.** With `CC(C)(C)C(=O)/C=C(\N)c1ccccn1` as the compound, how does the Her2 level read?
**A.** Its Her2 level is 94.5% (inactive).

**Q.** For `O=c1c2cc(N3CCOCC3)ccc2[nH]c(=S)n1CCCN1CCCCC1`, which Her2 level is on record?
**A.** Its Her2 level is 93.5% (inactive).

**Q.** With `O=C(CC1CCS(=O)(=O)C1)Nc1ccc[nH]c1=O` (stereo not given) as the compound, how does the Her2 level read?
**A.** Its Her2 level is 82.5% (inactive).

**Q.** For `CCC(=O)c1ccc(OC(=O)c2ccc(Br)o2)cc1`, which Her2 level is on record?
**A.** The Her2 level was 78.5% (inactive).

**Q.** For `CC1CCN(CCn2c(=S)[nH]c3ncccc3c2=O)CC1`, which Her2 level is on record?
**A.** The Her2 level was 95% (inactive).

**Q.** With `CC(C)CC(=O)CN1C(=O)C2(OCCO2)c2ccccc21` as the compound, how does the Her2 level read?
**A.** The Her2 level was 107% (inactive).

**Q.** With `CS(=O)(=O)c1ccc2nc(NC(=O)CCC(=O)c3cccs3)sc2c1` as the compound, how does the Her2 level read?
**A.** The Her2 level was 102% (inactive).

**Q.** Which Her2 level does the source give for `O=S(=O)(NCc1cn2ccsc2n1)c1ccc2c(c1)OCCO2` here?
**A.** The Her2 level was 102% (inactive).

**Q.** With `CC1(CC(=O)O)C(=O)N=C2C=CC=CN21` (stereo not given) as the compound, how does the Her2 level read?
**A.** The Her2 level was 87.5% (inactive).

**Q.** Which Her2 level does the source give for `CCN(CC)S(=O)(=O)c1cccc(-c2nnc(SCC(N)=O)n2CCc2ccccc2)c1` here?
**A.** The Her2 level was 108% (inactive).

**Q.** With `CC1(C)Cc2noc(N)c2C(C)(C)N1O` as the compound, how does the Her2 level read?
**A.** Its Her2 level is 91% (inactive).

**Q.** Which Her2 level does the source give for `CCOc1ccc(Cc2nn[nH]n2)cc1` here?
**A.** Its Her2 level is 84.5% (inactive).

**Q.** With `CC(C)NC(=O)CSc1nnc(-c2ccc(C(C)(C)C)cc2)n1C` as the compound, how does the Her2 level read?
**A.** The Her2 level was 82% (inactive).

**Q.** For `C=CCC(NCc1ccco1)c1ccc(OC)cc1OC` (stereo not given), which Her2 level is on record?
**A.** The Her2 level was 98.5% (inactive).

**Q.** Which Her2 level does the source give for `CCN(c1cccc(C(F)(F)F)c1)S(=O)(=O)c1ccc2c(c1)CCN2C(=O)C1CC1` here?
**A.** The Her2 level was 120% (inactive).

**Q.** For `COc1ccc(OC)c(S(=O)(=O)N2CCC(C(=O)NCC3CCCO3)CC2)c1` (stereo not given), which Her2 level is on record?
**A.** Its Her2 level is 84.5% (inactive).

**Q.** With `Cn1c(COc2ccc(Cl)cc2)nnc1SCC(=O)NC1CCCCC1` as the compound, how does the Her2 level read?
**A.** Its Her2 level is 108% (inactive).

**Q.** Which Her2 level does the source give for `CCN(c1c(C)n(C)n(-c2ccccc2)c1=O)S(C)(=O)=O` here?
**A.** Its Her2 level is 79.5% (inactive).

**Q.** Which Her2 level does the source give for `CCc1nc(N)c(C#N)c(-c2ccc(OC)c(OC)c2)c1C` here?
**A.** The Her2 level was 93% (inactive).

**Q.** For `CSCCC(NC(=O)c1occc1C)C(=O)O` (stereo not given), which Her2 level is on record?
**A.** The Her2 level was 94.5% (inactive).

**Q.** For `Cc1cccc(N2CCN(S(=O)(=O)c3ccc4c(c3)CCC(=O)N4)CC2C)c1` (stereo not given), which Her2 level is on record?
**A.** The Her2 level was 95% (inactive).

**Q.** With `c1cnn(-c2cc(N3CCOCC3)ncn2)c1` as the compound, how does the Her2 level read?
**A.** Its Her2 level is 117% (inactive).

**Q.** Which Her2 level does the source give for `Cc1cccc(NC(=O)COc2ccc(Br)cc2)n1` here?
**A.** Its Her2 level is 110% (inactive).

**Q.** Which Her2 level does the source give for `CCOC(=O)c1ccc(-c2c(C(=O)OCC)oc3cc(O)c(CC)cc3c2=O)o1` here?
**A.** The Her2 level was 88.5% (inactive).

**Q.** Which Her2 level does the source give for `CC(C)NC(=O)CSCc1ccccc1Cl` here?
**A.** Its Her2 level is 95% (inactive).

**Q.** For `O=C(CSc1n[nH]c(-c2cccs2)n1)N1CCN(S(=O)(=O)c2ccccc2)CC1`, which Her2 level is on record?
**A.** Its Her2 level is 78.5% (inactive).

**Q.** With `O=S(=O)(c1ccc2ccccc2c1)N1CCCCC1` as the compound, how does the Her2 level read?
**A.** Its Her2 level is 82.5% (inactive).

**Q.** With `C=CCn1c(CC#N)nnc1N1CCOCC1` as the compound, how does the Her2 level read?
**A.** Its Her2 level is 88% (inactive).

**Q.** Which Her2 level does the source give for `COc1ccc(OC)c(C2=NOC(C(=O)Nc3cccnc3)C2)c1` (stereo not given) here?
**A.** Its Her2 level is 82% (inactive).
